Source: PubChem BioAssay (several laboratories)
Mtb hypoxia rep = PubChem AID 1159583. M. tuberculosis hypoxia-regulated fluorescent reporter, fluorescence. fluorescence inhibition, % (test concentration not listed). actives 0.1% (n = 300,000); in the data active means fluorescence inhibition mostly above about 23%, no sharp cut-off; inactive means mostly below about 17%
FBA Mtb inh = Mtb FBA enzyme inhibitors, primary screen, biochemical, fluorescence, strain H37Rv; AID 588726, 2011; purified M. tuberculosis FBA, fluorescence read-out; inhibition, % at 1 µM; actives 2.3% (n = 360,000); in the data active means inhibition above about 27%;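 further: 0% = vehicle and 100% = reference inhibitor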
Target sequence (P9WQA3 whole entry, looked up): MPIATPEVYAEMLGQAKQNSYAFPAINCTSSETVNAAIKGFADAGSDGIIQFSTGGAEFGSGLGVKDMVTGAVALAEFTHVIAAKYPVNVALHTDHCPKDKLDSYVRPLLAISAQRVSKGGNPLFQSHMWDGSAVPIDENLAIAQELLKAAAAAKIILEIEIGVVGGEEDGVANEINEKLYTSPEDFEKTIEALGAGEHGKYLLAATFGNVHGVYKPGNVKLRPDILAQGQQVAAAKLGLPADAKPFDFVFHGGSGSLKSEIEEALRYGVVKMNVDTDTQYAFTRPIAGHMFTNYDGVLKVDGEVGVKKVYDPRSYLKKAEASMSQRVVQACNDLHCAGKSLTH
PrP 5UTR inh = inhibition of PrP 5' UTR reporter expression; cell-based PrP 5' UTR mRNA reporter, plate reader; inhibition, % (concentration not given with the values); actives 0.35% (n = 340,000); in the data active means inhibition above about 52%; further: 0 = median of the neutral control wells
GDH-TPI counter = GDH-TPI coupling enzyme inhibitors, primary screen, artefact control for M. tuberculosis FBA inhibitor project, biochemical, absorbance, full deck; GDH-TPI coupled enzyme counterscreen, NADH absorbance; inhibition, % at 4.8 µM; actives 1.2% (n = 360,000); in the data active means inhibition above about 30%;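 further: 0% = DMSO wells and 100% = wells lacking the enzyme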
PrPC TRFRET = inhibitors of human cell surface prion protein PrPC, primary screen, cell-based, TR-FRET; Major prion protein (Homo sapiens), P04156; TR-FRET read-out; inhibition, % at 13.8 µM; actives 0.43% (n = 370,000); AID 720596, 2013; in the data active means inhibition above about 24%; further: 0% = median of the test wells and 100% = reference compound wells
Yp Topo-I inh = Yersinia pestis topoisomerase I inhibitors, primary screen, biochemical, cleavage product accumulation, plate reader, single point | DNA topoisomerase I (Yersinia pestis CO92) | Y. pestis Topo-I cleavage product accumulation | activity, % at 10 µM | actives 0.064% (n = 360,000); in the data active means activity above about 50%, passing the limit was not always enough
Starred values were filed as active, the others as inactive; · = no result shown; + = active, no number. In the library only some 3.8% were active in any assay of this set; here they are far more common.

SMILES	Mtb hypoxia rep	FBA Mtb inh	PrP 5UTR inh	GDH-TPI counter	PrPC TRFRET	Yp Topo-I inh
COc1ccc2cc(C=O)n(C)c2c1	6	2	-29	45*	-3	3
COc1cc(C=Nn2c(COc3ccccc3)n[nH]c2=S)cc(Br)c1O	8	·	·	·	·	·
COCC(C)NC(=O)c1cc2cc(OC)ccc2[nH]1 (stereo not drawn)	17	46*	-6	4	7	-3
Cc1ccc2nc(Nc3nc(CSc4nnc(C)s4)cc(=O)[nH]3)nc(C)c2c1	11	1	-20	4	7	58*
Cc1cc(=O)oc2cc(OCC(=O)OCC(=O)Nc3ccc4ccccc4c3)ccc12	-9	26	-28	11	-1	16
COc1cc(/C=N/NC(=O)/C(=C\c2ccc([N+](=O)[O-])cc2)NC(=O)c2ccccc2)cc(OC)c1O	·	-1	-17	43*	-34	14
NC(=O)c1ccccc1OCc1cccc2ccccc12	3	1	-16	6	6	20
CN(Cc1ccccc1)c1nc(N)c([N+](=O)[O-])c(NCc2ccccc2)n1	5	-1	-16	31*	1	18
COc1ccc(C2=CC(c3ccco3)n3ncnc3N2)cc1 (stereo not drawn)	-1	71*	-13	15	·	7
O=C(NCCCN1CCOCC1)c1ccc2c(c1)N(Cc1ccccc1)C(=O)c1ccccc1S2	4	-1	-4	9	-18	13
Cc1ccc(C(=O)N/N=C/c2c[nH]c3ccccc23)o1	·	-3	-2	31*	4	-9
Cc1cccn2c(=O)c(C=Nc3ccccc3)c(NCc3ccco3)nc12	13	39*	-17	22	·	-6
Cc1nc2ccccc2cc1C(=O)NN=Cc1ccc([N+](=O)[O-])cc1	-3	·	·	·	·	·
CON=C1CCCc2c(C(=O)NN)sc(SC)c21	11	·	·	·	·	·
O=C(O)COc1ccccc1/C=N/NC(=O)c1ccc(F)cc1	·	-1	4	46*	0	-12
Cn1c(/C(C#N)=C/c2cccc(O)c2)nc2ccccc21	1	2	-40	16	5	5
Cc1ccc(C2C3=C(CC(C)(C)CC3=O)N(CCN3CCOCC3)C3=C2C(=O)CC(C)(C)C3)cc1	·	29*	-7	7	-6	7
COc1ccc(-c2c(C#Cc3ccsc3)c3cc(-c4ccc5c(c4)OCCO5)ccc3n2C)cc1	9	19	-14	42*	-8	-4
CCOC(=O)c1ccc(Nc2c(OCC)c(=O)c2=O)cc1	-2	-3	-9	35*	3	-9
O=C(Nc1cccc(O)c1)c1cccc(C(=O)Nc2cccc(O)c2)c1	47*	-1	-4	1	-3	-24
CCOC(=O)NC(=O)C(C#N)=Cc1ccccc1	-6	·	·	·	·	·
O=C(c1ccc(N2CCN(C(=O)c3ccccc3)CC2)cc1)c1cccc(F)c1	7	-2	-23	38*	-4	42
COc1ccccc1N1CCN(c2cc(N3CCCC3)nc(C)n2)CC1	·	2	-9	3	1	19
COc1ccc(-c2cc3ccc(OCC(=O)NCC4CCC(C(=O)O)CC4)cc3oc2=O)cc1 (stereo not drawn)	·	178*	-22	42*	-16	5
CC1(CC(=O)N/N=C/c2ccc(-c3cccc(C(F)(F)F)c3)o2)OCCO1	·	-2	-33	37*	3	-3
SMILES	Mtb hypoxia rep	FBA Mtb inh	PrP 5UTR inh	GDH-TPI counter	PrPC TRFRET	Yp Topo-I inh
O=C(CSc1nc2nc(-c3cccs3)cc(C(F)(F)F)c2c(=O)[nH]1)C(F)(F)F	1	+	-28	14	-5	4
CCCc1cc(NCCCCO)n2c(nc3ccccc32)c1C#N	19	178*	-27	6	3	3
Cc1ccc(N(CC(=O)NN=Cc2ccco2)S(=O)(=O)c2ccccc2)cc1	1	·	·	·	·	·
O=C(NC1CCCCC1)N(Cc1cc2cc3c(cc2[nH]c1=O)OCCO3)CC1CCCO1 (stereo not drawn)	-15	23	-36	36*	5	18
COc1ccc(N=c2oc3cc(O)ccc3cc2C(=O)NCC2CCCO2)cc1 (stereo not drawn)	5	190*	-8	22	-6	-5
O=C(N/N=C/c1cccc(Oc2ccccc2)c1)c1ccc(O)cc1O	·	1	-11	34*	1	-4
NC(=O)N=Nc1c2[nH]c3ccccc3nc-2c2ccccc12	·	2	-18	36*	-25	-18
CC=C(C)C(=O)Nc1cccc(C2=NOC3(C2)CC(C(N)=O)N(C(=O)Cc2ccc([N+](=O)[O-])cc2)C3)c1 (stereo not drawn)	22	·	·	·	·	·
O=[N+]([O-])c1ccc(C=NNc2ccc(S(=O)(=O)O)cc2)cc1	5	-19	0	31*	-30	-7
CCn1c(=O)c2cc(C(=O)N3CCCC3)sc2c2ccccc21	8	·	·	·	·	·
COc1ccccc1NC(=O)COC(=O)C=Cc1ccc2c(c1)OCO2	2	·	·	·	·	·
COC(=O)c1ccc(C(=S)N2CCOCC2)cc1	3	4	-18	11	1	-1
O=C(CCCn1c(=S)[nH]c2cc3c(cc2c1=O)OCO3)N1CCN(c2ccc(Cl)cc2)CC1	15	-2	-27	2	-4	29
CCOc1ccc(/C=N/Nc2nc(=O)[nH]nc2C)cc1OC	·	-4	-14	33*	3	-3
CCCCCC(=O)N1CC2(CC(c3cccc(NC(=O)C4CCC(=O)N4)c3)=NO2)CC1C(N)=O (stereo not drawn)	6	·	·	·	·	·
CN(C)c1ccc(C=NC(CO)C(O)c2ccc([N+](=O)[O-])cc2)cc1 (stereo not drawn)	9	-7	-25	38*	-8	-3
CC(O)Cc1nsc(NC(=O)c2ccc(Br)o2)n1 (stereo not drawn)	-1	-1	-7	42*	-7	-3
CCOc1ccc2[nH]c(C(=O)N/N=C/c3ccc(OC)cc3)cc2c1	·	7	31	55*	12	-1
COc1ccc(-c2oc3ccc(-c4ccc5c(c4)OCO5)cc3c2C#CC2(O)CCCCC2)cc1	3	45*	-7	54*	4	2
CCc1cc2c(=O)c(-c3nc4ccccc4n3C)coc2c(CN2CCCC(C)C2)c1O (stereo not drawn)	-1	11	5	34*	-4	0
Cc1cccc2c1-c1sc(C(=O)NCCCN3CCC(C)CC3)cc1CO2	11	+	6	16	-25	2
CC(C)NC(=O)N(C)CC1Oc2c(NC(=O)Nc3ccccc3)cccc2C(=O)N(C(C)CO)CC1C (stereo not drawn)	13	·	·	·	·	·
O=C1c2ccccc2NC(c2ccc(O)cc2)N1/N=C/c1ccc(O)cc1 (stereo not drawn)	·	3	-57	32*	5	-3
CCOC(=O)c1c(N=Cc2ccccc2O)sc2c1CCC2	-3	·	·	·	·	·
Cc1cc(OCC(=O)NCC2CCC(C(=O)O)CC2)c2c(C)cc(=O)oc2c1 (stereo not drawn)	·	21	2	10	-4	-7
COC(=O)[C@]1(C)NC(c2ccc(-c3ccc(Cl)c(Cl)c3)cc2)C2C(=O)N(C)C(=O)C21 (stereo partly drawn)	24	·	·	·	·	·
CCN(CC)CCCN(Cc1cc2cc3c(cc2[nH]c1=O)OCO3)C(=O)Nc1ccccc1OC	8	12	-16	32*	-2	8
COc1cc2c(cc1OC)-c1cc(OCc3cccnc3)nc(=O)n1CC2	-1	+	-5	40*	-2	-1
